{"source": "PubChem BioAssay AID1159580", "about": "(chemical genetic matrix, 2015)", "experiment": "chemical genetic growth profiling, strain panel (AID 1159580);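 also: tested at 20 µM; growth read once vehicle control cultures reached saturation at 30 °C; 1 = growth at the plate median or of vehicle wells; lower values mean less growth of the strain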", "conditions": "growth OD", "note": "The whole screen tested about 5,500 compounds, of which about 2,000 (36%) were called active. Not shown: some 18% with an inconclusive outcome. The list shows a part of the results. Values without a mark were called inactive. Rule as the data show it: active = normalized growth mostly below about 0.91 (no sharp cut-off); inconclusive = no clear call, values can overlap the other calls; inactive = mostly above about 0.92."}
{"smiles": "O=C(Oc1cc(O)cc2c1C[C@@H](OC(=O)c1cc(O)c(O)c(O)c1)[C@@H](c1cc(O)c(O)c(O)c1)O2)c1cc(O)c(O)c(O)c1", "values": [{"measurement": "normalized growth", "setting": "S. cerevisiae deletion strains, locus YJL187C, strain SWE1, stronger effect = lower value", "value": 1.02}, {"measurement": "normalized growth", "setting": "S. cerevisiae deletion strains, locus YJR043C, strain POL32, stronger effect = lower value", "value": "0.13 (active)"}, {"measurement": "normalized growth", "setting": "S. cerevisiae deletion strains, locus YJR066W, strain TOR1, stronger effect = lower value", "value": 0.949}, {"measurement": "normalized growth", "setting": "S. cerevisiae deletion strains, locus YKL009W, strain mrt4, stronger effect = lower value", "value": 1.02}, {"measurement": "normalized growth", "setting": "S. cerevisiae deletion strains, locus YKL068W, stronger effect = lower value", "value": 0.985}, {"measurement": "normalized growth", "setting": "S. cerevisiae deletion strains, locus YKL085W, strain MDH1 (second series), stronger effect = lower value", "value": 1.03}, {"measurement": "normalized growth", "setting": "S. cerevisiae deletion strains, locus YKL085W, strain MDH1, stronger effect = lower value", "value": 1.03}, {"measurement": "normalized growth", "setting": "S. cerevisiae deletion strains, locus YKL160W, strain elf1, stronger effect = lower value", "value": 1.01}, {"measurement": "normalized growth", "setting": "S. cerevisiae deletion strains, locus YKR001C, strain vps1, stronger effect = lower value", "value": "0.599 (active)"}, {"measurement": "normalized growth", "setting": "S. cerevisiae deletion strains, locus YKR026C, strain gcn3, stronger effect = lower value", "value": 0.984}, {"measurement": "normalized growth", "setting": "S. cerevisiae deletion strains, locus YKR091W, strain srl3, stronger effect = lower value", "value": 1.01}, {"measurement": "normalized growth", "setting": "S. cerevisiae deletion strains, locus YLL001W, strain dnm1, stronger effect = lower value", "value": 1.01}, {"measurement": "normalized growth", "setting": "S. cerevisiae deletion strains, locus YLL026W, stronger effect = lower value", "value": 1.01}, {"measurement": "normalized growth", "setting": "S. cerevisiae deletion strains, locus YLL041C, strain sdh2, stronger effect = lower value", "value": 1.01}, {"measurement": "normalized growth", "setting": "S. cerevisiae deletion strains, locus YLR027C, strain aat2, stronger effect = lower value", "value": 0.996}, {"measurement": "normalized growth", "setting": "S. cerevisiae deletion strains, locus YLR039C, strain RIC1, stronger effect = lower value", "value": "0.233 (active)"}, {"measurement": "normalized growth", "setting": "S. cerevisiae deletion strains, locus YLR058C, strain SHM2, stronger effect = lower value", "value": "0.141 (active)"}, {"measurement": "normalized growth", "setting": "S. cerevisiae deletion strains, locus YLR102C, strain apc9, stronger effect = lower value", "value": 0.948}, {"measurement": "normalized growth", "setting": "S. cerevisiae deletion strains, locus YLR113W, strain HOG1, stronger effect = lower value", "value": 1.06}, {"measurement": "normalized growth", "setting": "S. cerevisiae deletion strains, locus YLR221C, strain rsa3, stronger effect = lower value", "value": 1.03}, {"measurement": "normalized growth", "setting": "S. cerevisiae deletion strains, locus YLR258W, strain gsy2, stronger effect = lower value", "value": 1.01}, {"measurement": "normalized growth", "setting": "S. cerevisiae deletion strains, locus YLR262C, strain YPT6 (second series), stronger effect = lower value", "value": 1.01}, {"measurement": "normalized growth", "setting": "S. cerevisiae deletion strains, locus YLR268W, strain sec22, stronger effect = lower value", "value": "0.414 (active)"}, {"measurement": "normalized growth", "setting": "S. cerevisiae deletion strains, locus YLR320W, strain mms22, stronger effect = lower value", "value": 1.04}, {"measurement": "normalized growth", "setting": "S. cerevisiae deletion strains, locus YLR330W, strain CHS5, stronger effect = lower value", "value": "0.613 (active)"}, {"measurement": "normalized growth", "setting": "S. cerevisiae deletion strains, locus YLR342W, strain FKS1 (second series), stronger effect = lower value", "value": "0.198 (active)"}, {"measurement": "normalized growth", "setting": "S. cerevisiae deletion strains, locus YLR342W, strain FKS1, stronger effect = lower value", "value": 1.04}, {"measurement": "normalized growth", "setting": "S. cerevisiae deletion strains, locus YLR357W, strain rsc2, stronger effect = lower value", "value": 1.01}, {"measurement": "normalized growth", "setting": "S. cerevisiae deletion strains, locus YLR370C, strain arc18, stronger effect = lower value", "value": 1.01}, {"measurement": "normalized growth", "setting": "S. cerevisiae deletion strains, locus YLR371W, strain rom2, stronger effect = lower value", "value": "0.602 (active)"}, {"measurement": "normalized growth", "setting": "S. cerevisiae deletion strains, locus YLR384C, strain iki3, stronger effect = lower value", "value": 0.998}, {"measurement": "normalized growth", "setting": "S. cerevisiae deletion strains, locus YLR418C, strain cdc73, stronger effect = lower value", "value": "0.341 (active)"}, {"measurement": "normalized growth", "setting": "S. cerevisiae deletion strains, locus YML016C, strain PPZ1, stronger effect = lower value", "value": "0.083 (active)"}, {"measurement": "normalized growth", "setting": "S. cerevisiae deletion strains, locus YML032C, strain rad52, stronger effect = lower value", "value": "0.857 (active)"}, {"measurement": "normalized growth", "setting": "S. cerevisiae deletion strains, locus YML120C, strain ndi1, stronger effect = lower value", "value": 1.01}, {"measurement": "normalized growth", "setting": "S. cerevisiae deletion strains, locus YML124C, strain tub3, stronger effect = lower value", "value": "0.824 (active)"}, {"measurement": "normalized growth", "setting": "S. cerevisiae deletion strains, locus YMR078C, strain ctf18, stronger effect = lower value", "value": 0.938}, {"measurement": "normalized growth", "setting": "S. cerevisiae deletion strains, locus YMR125W, strain sto1, stronger effect = lower value", "value": 0.985}, {"measurement": "normalized growth", "setting": "S. cerevisiae deletion strains, locus YMR129W, stronger effect = lower value", "value": 1.01}, {"measurement": "normalized growth", "setting": "S. cerevisiae deletion strains, locus YMR205C, strain PFK2, stronger effect = lower value", "value": 1.02}, {"measurement": "normalized growth", "setting": "S. cerevisiae deletion strains, locus YMR223W, strain ubp8, stronger effect = lower value", "value": "0.666 (active)"}, {"measurement": "normalized growth", "setting": "S. cerevisiae deletion strains, locus YMR231W, strain pep5, stronger effect = lower value", "value": 0.981}, {"measurement": "normalized growth", "setting": "S. cerevisiae deletion strains, locus YMR307W, strain GAS1, stronger effect = lower value", "value": "0.448 (active)"}, {"measurement": "normalized growth", "setting": "S. cerevisiae deletion strains, locus YNL067W, strain RPL9B, stronger effect = lower value", "value": "0.366 (active)"}, {"measurement": "normalized growth", "setting": "S. cerevisiae deletion strains, locus YNL071W, strain lat1, stronger effect = lower value", "value": 1.02}, {"measurement": "normalized growth", "setting": "S. cerevisiae deletion strains, locus YNL183C, strain NPR1, stronger effect = lower value", "value": 0.943}, {"measurement": "normalized growth", "setting": "S. cerevisiae deletion strains, locus YNL209W, strain ssb2, stronger effect = lower value", "value": 0.991}, {"measurement": "normalized growth", "setting": "S. cerevisiae deletion strains, locus YNL233W, strain BNI4, stronger effect = lower value", "value": "0.455 (active)"}, {"measurement": "normalized growth", "setting": "S. cerevisiae deletion strains, locus YNL248C, strain rpa49, stronger effect = lower value", "value": 1.03}, {"measurement": "normalized growth", "setting": "S. cerevisiae deletion strains, locus YNL250W, strain rad50, stronger effect = lower value", "value": 0.953}, {"measurement": "normalized growth", "setting": "S. cerevisiae deletion strains, locus YNL271C, strain bni1, stronger effect = lower value", "value": 0.941}, {"measurement": "normalized growth", "setting": "S. cerevisiae deletion strains, locus YNL298W, strain CLA4, stronger effect = lower value", "value": 0.948}, {"measurement": "normalized growth", "setting": "S. cerevisiae deletion strains, locus YNL307C, strain MCK1, stronger effect = lower value", "value": 0.915}, {"measurement": "normalized growth", "setting": "S. cerevisiae deletion strains, locus YNL322C, strain KRE1 (second series), stronger effect = lower value", "value": 1.01}, {"measurement": "normalized growth", "setting": "S. cerevisiae deletion strains, locus YNR049C, strain mso1, stronger effect = lower value", "value": 1.03}, {"measurement": "normalized growth", "setting": "S. cerevisiae deletion strains, locus YNR052C, strain pop2, stronger effect = lower value", "value": "0.436 (active)"}, {"measurement": "normalized growth", "setting": "S. cerevisiae deletion strains, locus YOL012C, strain htz1", "value": 0.207}, {"measurement": "normalized growth", "setting": "S. cerevisiae deletion strains, locus YOL147C, strain pex11, stronger effect = lower value", "value": "0.779 (active)"}, {"measurement": "normalized growth", "setting": "S. cerevisiae deletion strains, locus YOR001W, strain rrp6, stronger effect = lower value", "value": 1.02}, {"measurement": "normalized growth", "setting": "S. cerevisiae deletion strains, locus YOR061W, strain CKA2, stronger effect = lower value", "value": "0.218 (active)"}, {"measurement": "normalized growth", "setting": "S. cerevisiae deletion strains, locus YOR069W, strain VPS5, stronger effect = lower value", "value": "0.182 (active)"}, {"measurement": "normalized growth", "setting": "S. cerevisiae deletion strains, locus YOR070C, strain gyp1, stronger effect = lower value", "value": 1}, {"measurement": "normalized growth", "setting": "S. cerevisiae deletion strains, locus YOR080W, strain dia2, stronger effect = lower value", "value": 1.02}, {"measurement": "normalized growth", "setting": "S. cerevisiae deletion strains, locus YOR083W, strain WHI5, stronger effect = lower value", "value": 0.999}, {"measurement": "normalized growth", "setting": "S. cerevisiae deletion strains, locus YOR106W, strain vam3, stronger effect = lower value", "value": 0.989}, {"measurement": "normalized growth", "setting": "S. cerevisiae deletion strains, locus YOR136W, strain idh2, stronger effect = lower value", "value": "0.795 (active)"}, {"measurement": "normalized growth", "setting": "S. cerevisiae deletion strains, locus YOR144C, strain elg1, stronger effect = lower value", "value": "0.814 (active)"}, {"measurement": "normalized growth", "setting": "S. cerevisiae deletion strains, locus YOR184W, strain ser1, stronger effect = lower value", "value": "0.445 (active)"}, {"measurement": "normalized growth", "setting": "S. cerevisiae deletion strains, locus YOR231W, strain MKK1, stronger effect = lower value", "value": 1.02}, {"measurement": "normalized growth", "setting": "S. cerevisiae deletion strains, locus YOR265W, strain rbl2, stronger effect = lower value", "value": 1.02}, {"measurement": "normalized growth", "setting": "S. cerevisiae deletion strains, locus YOR270C, strain vph1, stronger effect = lower value", "value": 1.06}, {"measurement": "normalized growth", "setting": "S. cerevisiae deletion strains, locus YOR290C, strain snf2, stronger effect = lower value", "value": 0.988}, {"measurement": "normalized growth", "setting": "S. cerevisiae deletion strains, locus YOR316C, strain cot1, stronger effect = lower value", "value": 0.947}, {"measurement": "normalized growth", "setting": "S. cerevisiae deletion strains, locus YPL051W, strain arl3, stronger effect = lower value", "value": 1}, {"measurement": "normalized growth", "setting": "S. cerevisiae deletion strains, locus YPL055C, strain LGE1, stronger effect = lower value", "value": "0.139 (active)"}, {"measurement": "normalized growth", "setting": "S. cerevisiae deletion strains, locus YPL078C, strain atp4, stronger effect = lower value", "value": 0.983}, {"measurement": "normalized growth", "setting": "S. cerevisiae deletion strains, locus YPL106C, strain sse1, stronger effect = lower value", "value": 1.01}, {"measurement": "normalized growth", "setting": "S. cerevisiae deletion strains, locus YPL240C, strain hsp82, stronger effect = lower value", "value": 1.01}, {"measurement": "normalized growth", "setting": "S. cerevisiae deletion strains, locus YPL256C, strain CLN2, stronger effect = lower value", "value": 1.07}, {"measurement": "normalized growth", "setting": "S. cerevisiae deletion strains, locus YPR119W, strain clb2, stronger effect = lower value", "value": 0.972}, {"measurement": "normalized growth", "setting": "S. cerevisiae deletion strains, locus YPR141C, strain kar3, stronger effect = lower value", "value": 0.974}, {"measurement": "normalized growth", "setting": "S. cerevisiae deletion strains, locus YPR163C, strain tif3, stronger effect = lower value", "value": "0.87 (active)"}, {"measurement": "normalized growth", "setting": "S. cerevisiae deletion strains, locus YPR167C, strain met16, stronger effect = lower value", "value": "0.847 (active)"}, {"measurement": "normalized growth", "setting": "S. cerevisiae deletion strains, strain wtn01, stronger effect = lower value", "value": "0.433 (active)"}, {"measurement": "normalized growth", "setting": "S. cerevisiae strains, strain wild type, stronger effect = lower value", "value": "0.0757 (active)"}]}
